PubChem BioAssay (Tox21)
Records with an inconclusive call do not appear. The source made the active and inactive calls. Unless noted, calls follow the shape of the dose curve; as a rule, active = well fitted curve in the direction sought with a large enough effect in the repeat runs; inconclusive = weak or mixed curves; inactive = no such curve, though single readings can be large; an effect the other way counts as inactive or inconclusive.

Tests used:
[1] = qHTS assay to identify small molecule antagonists of the estrogen related receptor (ERR) signaling pathway from Tox21 library - cell viability counter screen (AID 1224834); also: nearly all actives have a fitted effect of over 30% in size; also: potency is read from the fitted curve at half-maximal effect
Outline: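 Multiplexed viability counter screen in ERR cells: 17.5 h compound exposure at 37 C, CellTiter-Fluor added, 30 min at 37 C/5% CO2, fluorescence read.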

[2] = qHTS assay to identify small molecule agonists of the constitutive androstane receptor (CAR) signaling pathway - cell viability counter screen (AID 1224836); also: nearly all actives have a fitted effect of over 45% in size; also: potency is read from the fitted curve at half-maximal effect
Outline: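 Viability read-out: CellTiter-Fluor fluorescence after 23 h compound exposure at 37 C/5% CO2 in double-stable HepG2-CYP2B6-hCAR cells, with PK11195 present at 0.75 uM final; compounds tested in 15-point titration.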

[3] = qHTS assay to identify small molecule antagonists of the constitutive androstane receptor (CAR) signaling pathway - cell viability counter screen (AID 1224837); also: nearly all actives have a fitted effect of over 45% in size; also: potency is read from the fitted curve at half-maximal effect
Outline: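 Read-out: CellTiter-Fluor fluorescence after 23 hr at 37 C/5% CO2. Cells: HepG2 double-stable for hCAR and CYP2B6-2.2kb. Compounds tested at 15 concentrations in the presence of CITCO, final concentration 50 nM.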

[4] = biological target: Nuclear receptor subfamily 1 group I member 3 (Homo sapiens) (UniProt Q14994); test: qHTS assay to identify small molecule antagonists of the constitutive androstane receptor (CAR) signaling pathway (AID 1224838);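 also: HepG2 cells stably expressing hCAR with CYP2B6 luciferase reporter stimulated by CITCO; nearly all actives have a fitted effect of over 40% in size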
Outline: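 Read-out: ONE-Glo luciferase luminescence after 30 min at room temperature. HepG2-CYP2B6-hCAR double-stable cells, compounds in 15-point titration plus 50 nM CITCO final, 24 h at 37 C/5% CO2.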

[5] = qHTS assay to identify small molecule antagonists of the estrogen related receptor signaling pathway with the pleiotropic PPARgamma coactivator (PGC) from Tox21 10K library - cell viability counter screen (AID 1224840; active = well fitted cell-killing curve with a large enough effect in the repeat runs, not every such curve was filed as active; also: nearly all actives have a fitted effect of over 40% in size; also: potency is read from the fitted curve at half-maximal effect)
Outline: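 Fluorescence read-out of CellTiter-Fluor viability reagent, added after cells had been exposed to compound in DMSO for 17.5 h at 37 C; 30 min development at 37 C/5% CO2. Cells: PGC/ERR line, 2,000/well.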

[6] = qHTS assay to identify small molecule agonists of the hypoxia (HIF-1) signaling pathway - cell viability counter screen (AID 1224844; calls by dose curve; also: nearly all actives have a fitted effect of over 50% in size; also: potency is read from the fitted curve at half-maximal effect)
Outline: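 CellTiter-Glo luminescence read-out, 30 min RT, taken in the same wells as the beta-lactamase HRE reporter assay; HRE-bla ME-180 cells, 0.5% dialyzed FBS, 17 hr compound treatment at 37C, 5% CO2.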

[7] = biological target: Luciferin 4-monooxygenase (Photinus pyralis) (UniProt P08659); test: qHTS assay to identify small molecule inhibitors of firefly luciferase (AID 1224835); also: series mostly up to about 120 µM; nearly all actives have a fitted effect of over 25% in size
Outline: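 Biochemical qHTS: compounds run as interplate titrations against purified firefly enzyme, with D-luciferin and ATP each at its KM concentration. Light output recorded by CCD imaging.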

[8] = biological target: Thyrotropin receptor (Homo sapiens) (UniProt P16473); test: qHTS assay to identify small molecule agonists of the thyroid stimulating hormone receptor (TSHR) signaling pathway (AID 1224843; calls by dose curve; also: nearly all actives have a fitted effect of over 45% in size; also: potency is read from the fitted curve at half-maximal effect)
Outline: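 Agonist-mode screen: TSHR HEK293 cells received test chemicals for half an hour at room temperature, then HTRF cAMP detection reagents for one hour prior to fluorescence measurement. Each chemical ran as a 15-concentration series, triplicated.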

[9] = biological target: Nuclear receptor subfamily 1 group I member 3 (Homo sapiens) (UniProt Q14994); test: qHTS assay to identify small molecule agonists of the constitutive androstane receptor (CAR) signaling pathway (AID 1224839);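 also: HepG2 cells stably carrying human CAR and a CYP2B6 luciferase reporter; series mostly up to about 92 µM; nearly all actives have a fitted effect of over 15% in size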
Outline: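 Luminescence read-out (ONE-Glo, 30 min, room temperature) from double-stable HepG2-CYP2B6-hCAR cells exposed 24 h to 15-point compound series in presence of 0.75 uM PK11195 final.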

[10] = qHTS assay to identify small molecule agonists of the estrogen related receptor signaling pathway with the pleiotropic PPARgamma coactivator (PGC) from Tox21 10K library (AID 1224842); also: nearly all actives have a fitted effect of over 15% in size
Outline: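 PGC/ERR reporter cell line, 2,000 cells per well, incubated 6 h at 37 C before 23 nL compound in DMSO was added. After 18 h at 37 C, One-Glo luminescence read following 30 min at room temperature.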

[11] = qHTS assay to identify small molecule agonists of H2AX (AID 1224845; active = well fitted activation curve with a large enough effect in the signal ratio in the repeat runs, not every such curve was filed as active; the % refers to the signal ratio; also: potency is read from the fitted curve at half-maximal effect)
Outline: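 Wild-type CHO-K1 cells, plated overnight, exposed 3hr at 37C to 15 concentrations (0.76% DMSO final). Lysed, then HTRF anti-pH2AX (S139) cryptate and anti-H2AX-d2 antibodies, 24 hr room temperature; 665/620 nm emission read.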

Measured: Potency

Sequence of Nuclear receptor subfamily 1 group I member 3 (Homo sapiens) (Q14994 whole entry, looked up): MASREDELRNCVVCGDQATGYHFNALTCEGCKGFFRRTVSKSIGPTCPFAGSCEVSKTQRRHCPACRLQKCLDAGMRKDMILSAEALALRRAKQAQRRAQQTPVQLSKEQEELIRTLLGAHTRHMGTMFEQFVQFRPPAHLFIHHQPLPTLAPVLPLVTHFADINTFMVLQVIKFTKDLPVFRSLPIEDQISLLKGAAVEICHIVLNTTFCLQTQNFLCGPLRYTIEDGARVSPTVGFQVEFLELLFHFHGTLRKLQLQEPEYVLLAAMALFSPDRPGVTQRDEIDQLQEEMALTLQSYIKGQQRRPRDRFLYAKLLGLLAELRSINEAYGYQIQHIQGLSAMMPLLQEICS
Sequence of Thyrotropin receptor (Homo sapiens) (P16473 whole entry, looked up): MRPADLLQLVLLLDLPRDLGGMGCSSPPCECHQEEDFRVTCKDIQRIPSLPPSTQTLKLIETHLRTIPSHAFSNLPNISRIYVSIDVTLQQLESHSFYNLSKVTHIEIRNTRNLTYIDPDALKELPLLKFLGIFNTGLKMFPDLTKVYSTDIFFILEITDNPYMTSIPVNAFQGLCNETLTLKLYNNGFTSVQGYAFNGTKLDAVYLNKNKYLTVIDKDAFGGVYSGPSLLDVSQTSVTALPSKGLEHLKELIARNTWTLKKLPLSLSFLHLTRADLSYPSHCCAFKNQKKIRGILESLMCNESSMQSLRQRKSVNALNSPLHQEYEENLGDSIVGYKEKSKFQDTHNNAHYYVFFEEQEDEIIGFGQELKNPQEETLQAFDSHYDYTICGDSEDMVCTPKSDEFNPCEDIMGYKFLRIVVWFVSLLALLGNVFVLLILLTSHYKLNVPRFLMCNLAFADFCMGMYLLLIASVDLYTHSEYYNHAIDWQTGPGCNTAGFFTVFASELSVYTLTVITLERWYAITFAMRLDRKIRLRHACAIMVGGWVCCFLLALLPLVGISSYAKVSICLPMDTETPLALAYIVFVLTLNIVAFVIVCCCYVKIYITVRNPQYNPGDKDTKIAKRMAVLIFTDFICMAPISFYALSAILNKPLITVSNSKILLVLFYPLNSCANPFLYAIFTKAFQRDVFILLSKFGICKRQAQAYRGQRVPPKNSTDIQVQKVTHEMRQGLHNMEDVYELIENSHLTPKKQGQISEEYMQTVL
Sequence of Luciferin 4-monooxygenase (Photinus pyralis) (P08659 whole entry, looked up): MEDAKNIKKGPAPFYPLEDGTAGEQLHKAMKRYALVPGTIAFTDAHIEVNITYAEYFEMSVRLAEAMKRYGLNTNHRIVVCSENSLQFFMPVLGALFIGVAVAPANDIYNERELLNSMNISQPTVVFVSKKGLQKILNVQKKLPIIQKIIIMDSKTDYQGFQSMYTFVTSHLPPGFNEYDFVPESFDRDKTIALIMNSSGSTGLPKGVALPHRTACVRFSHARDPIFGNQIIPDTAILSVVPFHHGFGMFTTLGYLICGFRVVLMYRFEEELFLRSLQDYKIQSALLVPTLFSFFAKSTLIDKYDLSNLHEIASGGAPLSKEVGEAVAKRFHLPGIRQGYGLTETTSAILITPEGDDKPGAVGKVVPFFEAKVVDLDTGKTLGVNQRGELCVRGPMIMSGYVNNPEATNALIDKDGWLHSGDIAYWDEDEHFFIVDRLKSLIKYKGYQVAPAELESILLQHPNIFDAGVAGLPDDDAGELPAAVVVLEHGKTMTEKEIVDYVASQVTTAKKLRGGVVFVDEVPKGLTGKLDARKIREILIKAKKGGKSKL

CN1[C@@H]2CC[C@@H]1CC(OC(=O)C(CO)c1ccccc1)C2 (stereo partly specified)
inactive: [1] | [2] | [3] | [4] | [5] | [6]

CN1[C@@H]2CC[C@H]1CC(OC(=O)C(CO)c1ccccc1)C2 (stereo partly specified)
inactive: [1] | [2] | [3] | [4] | [5]

C/C=C/c1ccc(OC)c(OC)c1
inactive: [1] | [7] | [2] | [3] | [5] | [8] | [6]

O=C(O)CCn1c2c(c3ccccc31)C[C@H](NS(=O)(=O)c1ccc(F)cc1)CC2
inactive: [1] | [7] | [2] | [5] | [6]

CCN(CC)CCOC(=O)C1(C2CCCCC2)CCCCC1
inactive: [7] | [2] | [3] | [4] | [5] | [6]

NCCCC(O)(P(=O)(O)O)P(=O)(O)O
inactive: [1] | [2] | [4] | [9] | [5] | [8] | [6]

C=C[C@](C)(O)CC[C@@H]1[C@@]2(C)CCCC(C)(C)[C@@H]2CC[C@@]1(C)O
inactive: [7] | [4] | [9] | [10] | [11]
active: [1] 61.1 µM | [2] 61.1 µM | [5] 61.1 µM | [8] 19.3 µM | [6] 49 µM

CC(C)=C1CC[C@@H](C)CC1=O
inactive: [1] | [7] | [2] | [4] | [9] | [5] | [8] | [6] | [11]

Clc1ccc(C(Cn2ccnc2)OCc2c(Cl)cccc2Cl)c(Cl)c1 (stereo unspecified)
inactive: [7] | [2] | [10]
active: [1] 29.8 µM | [6] 23.9 µM

CCc1cccc(C)c1
inactive: [1] | [7] | [2] | [4] | [9] | [5] | [8] | [6]

CC(NCCC(c1ccccc1)c1ccccc1)c1ccccc1 (stereo unspecified)
inactive: [7] | [9]
active: [1] 29.8 µM

CCCCCCCCCCCCCCNCCO
inactive: [1] | [2] | [3] | [4] | [5] | [8] | [6]
active: [11] 43.8 µM

C=CC(=O)OCC(O)COc1ccccc1 (stereo unspecified)
active: [6] 38.9 µM
inactive: [7] | [9]

CCCCCCCCCCOCC(O)CN (stereo unspecified)
inactive: [7] | [9] | [10] | [6]
active: [3] 29.8 µM | [8] 21.1 µM

CCCCN(CCCC)CCC(O)c1cc2c(Cl)cc(Cl)cc2c2cc(C(F)(F)F)ccc12 (stereo unspecified)
active: [6] 21.3 µM
inactive: [7] | [2] | [3] | [4] | [9] | [8] | [11]
